Columns and labels:
Test in all cases: log2 ratio of Biotin-Ahx-Ub-VS probe labelling (fragment/DMSO); higher = less target engagement (more negative = stronger competition), active = hit call of the paper (q ≤ 0.05, log2 ratio ≤ -1)
Details in all cases: compound concentration: 200 uM; treatment time: 3 h
USP34 = USP34 (UniProt Q70CQ2)
In short: (§1)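 Each value is an average log2 ratio of fragment to vehicle, tested by unpaired t-test. The underlying Spectronaut label-free quantities were global-median-normalised, and only proteins with ≥2 unique peptides were included. Triplicate HEK293T lysate samples (495 µg) were exposed to fragment at 200 µM or vehicle for 3 h, then to Biotin-Ahx-Ub-VS at 0.5 µM final for 1 h, before NeutrAvidin enrichment of labelled DUBs, LysC and trypsin digestion, and diaPASEF LC-MS/MS.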

USP36 = molecular target: T1, USP36 (UniProt Q9P275)
T1 sequence (whole entry): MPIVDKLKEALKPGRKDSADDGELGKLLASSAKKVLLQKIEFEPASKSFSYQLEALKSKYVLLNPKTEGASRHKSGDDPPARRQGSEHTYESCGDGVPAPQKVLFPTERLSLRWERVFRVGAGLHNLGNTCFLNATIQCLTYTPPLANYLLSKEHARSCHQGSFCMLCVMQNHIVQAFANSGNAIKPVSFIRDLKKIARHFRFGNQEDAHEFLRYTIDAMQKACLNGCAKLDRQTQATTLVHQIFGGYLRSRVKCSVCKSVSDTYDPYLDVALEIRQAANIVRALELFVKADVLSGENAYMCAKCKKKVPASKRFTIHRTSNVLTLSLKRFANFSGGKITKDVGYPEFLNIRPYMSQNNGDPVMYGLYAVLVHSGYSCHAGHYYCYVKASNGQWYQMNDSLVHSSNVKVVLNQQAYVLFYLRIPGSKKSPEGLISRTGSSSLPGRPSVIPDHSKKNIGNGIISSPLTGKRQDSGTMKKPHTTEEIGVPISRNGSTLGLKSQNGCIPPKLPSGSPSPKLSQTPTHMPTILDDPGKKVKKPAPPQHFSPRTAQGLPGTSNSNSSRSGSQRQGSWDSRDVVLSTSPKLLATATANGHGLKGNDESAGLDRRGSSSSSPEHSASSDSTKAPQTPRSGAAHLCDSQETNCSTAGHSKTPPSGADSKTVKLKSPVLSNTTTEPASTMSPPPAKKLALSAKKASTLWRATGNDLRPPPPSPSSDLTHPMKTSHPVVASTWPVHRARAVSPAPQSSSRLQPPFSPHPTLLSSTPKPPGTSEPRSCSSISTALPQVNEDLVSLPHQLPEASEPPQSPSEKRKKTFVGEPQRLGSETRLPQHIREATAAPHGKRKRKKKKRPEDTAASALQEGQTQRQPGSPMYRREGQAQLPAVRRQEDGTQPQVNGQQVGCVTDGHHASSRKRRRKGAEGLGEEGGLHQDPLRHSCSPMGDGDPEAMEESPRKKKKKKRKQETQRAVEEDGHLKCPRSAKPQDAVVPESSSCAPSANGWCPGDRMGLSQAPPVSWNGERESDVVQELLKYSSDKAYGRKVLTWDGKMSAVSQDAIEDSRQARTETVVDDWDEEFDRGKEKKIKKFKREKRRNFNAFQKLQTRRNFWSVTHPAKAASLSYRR
In short: as §1

USP38 = molecular target: T2, USP38 (UniProt Q8NB14)
T2 sequence (whole entry): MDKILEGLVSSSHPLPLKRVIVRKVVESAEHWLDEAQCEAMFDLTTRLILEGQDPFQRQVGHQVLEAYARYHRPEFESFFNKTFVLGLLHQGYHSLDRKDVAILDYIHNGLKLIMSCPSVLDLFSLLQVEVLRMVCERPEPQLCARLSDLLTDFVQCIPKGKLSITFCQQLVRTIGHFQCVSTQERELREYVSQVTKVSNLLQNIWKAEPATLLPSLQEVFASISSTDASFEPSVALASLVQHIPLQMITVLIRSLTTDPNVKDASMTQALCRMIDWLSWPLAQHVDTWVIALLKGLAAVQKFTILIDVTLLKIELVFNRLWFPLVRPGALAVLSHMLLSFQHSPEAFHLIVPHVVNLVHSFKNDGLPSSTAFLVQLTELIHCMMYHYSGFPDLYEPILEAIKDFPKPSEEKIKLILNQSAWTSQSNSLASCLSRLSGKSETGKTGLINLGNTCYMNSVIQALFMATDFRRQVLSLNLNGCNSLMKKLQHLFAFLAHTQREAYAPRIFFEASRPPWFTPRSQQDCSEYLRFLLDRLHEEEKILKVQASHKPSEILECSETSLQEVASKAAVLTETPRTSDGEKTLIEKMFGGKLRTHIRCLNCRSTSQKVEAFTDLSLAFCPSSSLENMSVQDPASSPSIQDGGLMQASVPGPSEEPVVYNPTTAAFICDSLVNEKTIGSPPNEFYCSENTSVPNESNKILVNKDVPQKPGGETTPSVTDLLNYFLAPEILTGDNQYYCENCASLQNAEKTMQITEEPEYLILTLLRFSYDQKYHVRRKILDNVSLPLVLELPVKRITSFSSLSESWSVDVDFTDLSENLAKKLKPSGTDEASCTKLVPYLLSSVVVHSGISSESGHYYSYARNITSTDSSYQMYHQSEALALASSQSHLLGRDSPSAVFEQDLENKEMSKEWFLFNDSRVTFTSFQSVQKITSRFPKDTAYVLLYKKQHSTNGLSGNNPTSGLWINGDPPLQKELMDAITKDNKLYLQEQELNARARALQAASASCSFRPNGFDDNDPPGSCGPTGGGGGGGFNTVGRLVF
In short: as §1

USP39 = molecular target: T3, USP39 (UniProt Q53GS9)
T3 sequence (whole entry): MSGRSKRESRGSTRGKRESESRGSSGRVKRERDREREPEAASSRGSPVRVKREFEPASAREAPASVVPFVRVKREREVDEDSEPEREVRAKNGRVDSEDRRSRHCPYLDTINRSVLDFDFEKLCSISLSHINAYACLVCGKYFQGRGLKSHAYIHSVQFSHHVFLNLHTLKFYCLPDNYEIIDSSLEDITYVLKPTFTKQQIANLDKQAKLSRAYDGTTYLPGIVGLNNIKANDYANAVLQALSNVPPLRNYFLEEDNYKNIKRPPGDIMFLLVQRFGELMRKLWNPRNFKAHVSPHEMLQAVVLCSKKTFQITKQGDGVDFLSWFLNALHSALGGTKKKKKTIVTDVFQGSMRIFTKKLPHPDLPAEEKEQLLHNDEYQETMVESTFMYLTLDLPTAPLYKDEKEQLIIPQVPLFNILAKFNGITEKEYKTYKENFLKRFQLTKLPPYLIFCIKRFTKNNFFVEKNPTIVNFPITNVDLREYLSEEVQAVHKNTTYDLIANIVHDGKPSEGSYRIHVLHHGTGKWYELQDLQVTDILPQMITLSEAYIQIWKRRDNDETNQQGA
In short: as §1

USP4 = molecular target: T4, USP4 (UniProt Q13107)
T4 sequence (whole entry): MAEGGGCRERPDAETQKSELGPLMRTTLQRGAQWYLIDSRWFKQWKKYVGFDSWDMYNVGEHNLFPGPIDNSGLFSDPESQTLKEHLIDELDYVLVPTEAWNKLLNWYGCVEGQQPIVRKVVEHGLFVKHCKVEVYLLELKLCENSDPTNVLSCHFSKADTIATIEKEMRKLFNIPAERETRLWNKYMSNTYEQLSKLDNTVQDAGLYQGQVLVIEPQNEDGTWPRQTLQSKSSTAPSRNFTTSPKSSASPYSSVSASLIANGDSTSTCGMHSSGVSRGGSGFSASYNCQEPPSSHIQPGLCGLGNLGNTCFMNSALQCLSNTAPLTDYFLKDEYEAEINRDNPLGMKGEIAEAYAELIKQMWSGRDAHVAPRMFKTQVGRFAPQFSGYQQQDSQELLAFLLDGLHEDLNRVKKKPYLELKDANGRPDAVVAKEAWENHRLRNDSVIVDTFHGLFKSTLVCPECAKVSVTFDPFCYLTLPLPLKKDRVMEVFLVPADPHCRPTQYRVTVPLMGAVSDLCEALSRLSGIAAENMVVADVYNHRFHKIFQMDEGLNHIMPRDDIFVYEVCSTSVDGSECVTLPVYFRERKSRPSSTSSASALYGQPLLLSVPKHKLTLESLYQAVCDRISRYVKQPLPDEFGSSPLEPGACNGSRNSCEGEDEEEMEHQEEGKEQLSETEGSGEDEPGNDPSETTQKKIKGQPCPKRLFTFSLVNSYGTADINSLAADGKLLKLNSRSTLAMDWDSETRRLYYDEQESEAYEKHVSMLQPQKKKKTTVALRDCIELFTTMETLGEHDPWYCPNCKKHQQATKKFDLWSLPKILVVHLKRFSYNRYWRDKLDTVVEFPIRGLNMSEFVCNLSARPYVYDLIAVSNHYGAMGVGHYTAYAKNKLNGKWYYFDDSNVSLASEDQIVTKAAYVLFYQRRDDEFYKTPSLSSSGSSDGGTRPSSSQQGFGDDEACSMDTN
In short: as §1

Measured: log2 ratio of Biotin-Ahx-Ub-VS probe labelling

Sequence of USP34 (Q70CQ2 whole entry, the tested form may be a part): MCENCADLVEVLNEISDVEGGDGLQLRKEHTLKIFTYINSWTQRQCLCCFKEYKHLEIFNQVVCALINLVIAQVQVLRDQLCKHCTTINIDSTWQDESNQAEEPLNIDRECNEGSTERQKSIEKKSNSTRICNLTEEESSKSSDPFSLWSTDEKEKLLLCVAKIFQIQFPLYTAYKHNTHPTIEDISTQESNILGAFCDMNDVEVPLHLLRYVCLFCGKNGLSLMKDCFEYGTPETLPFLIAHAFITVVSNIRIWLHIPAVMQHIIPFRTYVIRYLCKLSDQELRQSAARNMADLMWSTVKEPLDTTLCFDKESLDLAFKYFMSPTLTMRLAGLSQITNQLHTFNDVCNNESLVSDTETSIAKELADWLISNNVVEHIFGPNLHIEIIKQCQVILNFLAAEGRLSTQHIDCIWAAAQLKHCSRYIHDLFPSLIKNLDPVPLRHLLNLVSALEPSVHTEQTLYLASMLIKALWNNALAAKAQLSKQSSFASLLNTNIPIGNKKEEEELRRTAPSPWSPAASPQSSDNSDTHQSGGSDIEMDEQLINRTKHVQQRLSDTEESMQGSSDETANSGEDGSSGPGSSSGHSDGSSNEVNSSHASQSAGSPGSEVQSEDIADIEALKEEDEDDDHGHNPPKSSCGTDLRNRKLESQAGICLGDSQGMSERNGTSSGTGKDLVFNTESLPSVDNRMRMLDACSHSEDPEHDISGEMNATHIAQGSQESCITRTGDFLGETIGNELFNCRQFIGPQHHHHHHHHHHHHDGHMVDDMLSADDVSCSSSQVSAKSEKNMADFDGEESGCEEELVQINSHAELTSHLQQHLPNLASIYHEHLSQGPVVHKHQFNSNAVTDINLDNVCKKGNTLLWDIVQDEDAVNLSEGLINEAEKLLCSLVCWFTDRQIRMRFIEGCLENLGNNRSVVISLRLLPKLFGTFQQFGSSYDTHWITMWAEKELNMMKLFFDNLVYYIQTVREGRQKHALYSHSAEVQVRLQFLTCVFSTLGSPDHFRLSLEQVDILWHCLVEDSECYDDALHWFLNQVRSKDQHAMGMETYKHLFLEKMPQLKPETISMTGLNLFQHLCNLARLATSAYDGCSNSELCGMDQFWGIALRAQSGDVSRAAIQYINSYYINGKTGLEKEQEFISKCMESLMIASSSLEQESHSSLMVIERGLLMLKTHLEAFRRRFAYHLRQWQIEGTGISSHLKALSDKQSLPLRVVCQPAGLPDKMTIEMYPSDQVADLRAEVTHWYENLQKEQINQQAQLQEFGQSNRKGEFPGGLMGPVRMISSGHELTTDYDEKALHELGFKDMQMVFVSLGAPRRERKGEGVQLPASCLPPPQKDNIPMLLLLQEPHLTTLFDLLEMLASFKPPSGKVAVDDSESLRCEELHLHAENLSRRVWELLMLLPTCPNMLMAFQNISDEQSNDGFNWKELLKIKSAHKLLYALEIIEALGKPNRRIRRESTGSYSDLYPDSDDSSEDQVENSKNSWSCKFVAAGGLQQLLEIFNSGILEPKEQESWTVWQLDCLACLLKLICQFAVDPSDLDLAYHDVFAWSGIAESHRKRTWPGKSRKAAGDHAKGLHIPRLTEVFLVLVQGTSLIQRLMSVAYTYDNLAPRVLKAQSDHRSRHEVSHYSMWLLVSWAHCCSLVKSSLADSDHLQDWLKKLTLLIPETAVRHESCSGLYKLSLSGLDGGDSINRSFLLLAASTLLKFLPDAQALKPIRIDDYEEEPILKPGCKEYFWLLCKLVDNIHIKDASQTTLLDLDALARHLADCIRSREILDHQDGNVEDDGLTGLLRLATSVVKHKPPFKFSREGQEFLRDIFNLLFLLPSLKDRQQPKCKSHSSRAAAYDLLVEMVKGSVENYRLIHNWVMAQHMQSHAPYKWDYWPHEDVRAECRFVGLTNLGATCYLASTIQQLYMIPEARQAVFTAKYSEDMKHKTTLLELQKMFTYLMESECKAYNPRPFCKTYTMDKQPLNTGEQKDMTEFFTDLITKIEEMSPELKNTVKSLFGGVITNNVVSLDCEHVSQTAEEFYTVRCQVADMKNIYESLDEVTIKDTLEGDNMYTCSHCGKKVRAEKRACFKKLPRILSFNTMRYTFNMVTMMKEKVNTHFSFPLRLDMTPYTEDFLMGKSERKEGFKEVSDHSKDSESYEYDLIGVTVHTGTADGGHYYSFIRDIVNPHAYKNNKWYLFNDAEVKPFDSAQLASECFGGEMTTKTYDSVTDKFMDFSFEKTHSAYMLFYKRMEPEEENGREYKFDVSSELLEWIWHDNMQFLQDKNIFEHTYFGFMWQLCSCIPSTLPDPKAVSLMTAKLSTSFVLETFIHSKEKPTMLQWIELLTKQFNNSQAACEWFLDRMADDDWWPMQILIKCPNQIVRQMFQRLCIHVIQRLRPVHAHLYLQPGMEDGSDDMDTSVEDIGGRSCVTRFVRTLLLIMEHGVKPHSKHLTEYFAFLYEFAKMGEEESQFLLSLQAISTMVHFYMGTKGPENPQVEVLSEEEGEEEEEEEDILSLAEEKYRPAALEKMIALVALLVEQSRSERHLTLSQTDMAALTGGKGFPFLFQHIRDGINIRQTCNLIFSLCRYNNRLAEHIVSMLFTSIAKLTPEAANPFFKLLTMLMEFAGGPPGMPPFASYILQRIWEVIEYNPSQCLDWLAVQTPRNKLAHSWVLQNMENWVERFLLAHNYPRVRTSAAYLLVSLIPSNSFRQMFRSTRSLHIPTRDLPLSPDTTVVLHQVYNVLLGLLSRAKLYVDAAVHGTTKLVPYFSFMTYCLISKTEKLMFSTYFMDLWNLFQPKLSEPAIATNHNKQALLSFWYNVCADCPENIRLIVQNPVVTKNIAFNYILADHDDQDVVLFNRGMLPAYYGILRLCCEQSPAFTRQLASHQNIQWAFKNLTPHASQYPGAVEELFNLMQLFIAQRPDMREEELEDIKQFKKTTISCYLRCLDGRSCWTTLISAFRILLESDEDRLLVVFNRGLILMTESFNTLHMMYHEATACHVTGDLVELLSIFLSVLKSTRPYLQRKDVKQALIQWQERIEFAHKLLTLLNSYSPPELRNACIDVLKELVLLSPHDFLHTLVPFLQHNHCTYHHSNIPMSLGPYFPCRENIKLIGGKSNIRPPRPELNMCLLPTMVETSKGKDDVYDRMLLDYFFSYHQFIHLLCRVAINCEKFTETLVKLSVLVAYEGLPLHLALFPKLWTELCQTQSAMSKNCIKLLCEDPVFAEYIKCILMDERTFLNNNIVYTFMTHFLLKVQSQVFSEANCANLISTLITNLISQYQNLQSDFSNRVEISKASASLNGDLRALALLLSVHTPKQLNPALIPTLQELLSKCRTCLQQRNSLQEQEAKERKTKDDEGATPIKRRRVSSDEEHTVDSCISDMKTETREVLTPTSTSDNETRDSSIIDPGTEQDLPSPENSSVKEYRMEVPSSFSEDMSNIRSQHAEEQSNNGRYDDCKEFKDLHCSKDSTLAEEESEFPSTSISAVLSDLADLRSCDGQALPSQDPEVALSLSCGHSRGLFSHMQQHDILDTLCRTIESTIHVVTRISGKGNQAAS

O=C(CCl)N(C1CCCC1)C1CCS(=O)(=O)C1 (stereo not given)
inactive: USP34 -0.0865 | USP36 -0.298 | USP38 -0.0626 | USP39 0.151 | USP4 0.0894

— the supplement of paper PMC11732987, “Enantioselective OTUD7B fragment discovery through chemoproteomics screening and high-throughput optimisation” (Communications Chemistry, 2025)
